Screens as filed in PubChem BioAssay.
HCMV inh: human cytomegalovirus inhibition; activity change, negative = inhibition, % at 57.5 µM; 4.5% of 410,000 active; AID 1259415; HFF cells, HCMV-luciferase reporter, 72 h; stronger effect = lower value; in the data active means activity change below about -60%; inconclusive means no clear call, values can overlap the other calls; inactive means above about -39%; further: on the % scale 0 is the no-effect control and ±100 the full control effect
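After 16 h attachment at 37C, HFF cells received test compound and HCMV-luciferase (1 PFU/cell); reporter luminescence read 72 h later, data normalized against buffer-only and known inhibitor Salinomycin.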
Shiga toxin inh: Shiga toxin inhibition | Vero cells, Shiga toxin protein synthesis inhibition reporter | inhibition, % at 38.7 µM | 9.2% of 290,000 active | AID 2315; in the data active means inhibition mostly above about 28%, no sharp cut-off; inactive means mostly below about 43%; further: 0% is about no effect
Pf growth 96h: P. falciparum growth inhibition at 96 hour, primary screen for plastid delayed-death inhibitors. AID 504834. Potency, µM (highest dose often 28.7 µM), inactives show at the top dose activity change, negative = inhibition, most hits filed as inhibitors. P. falciparum luciferase reporter growth, 96 h. 6.9% of 320,000 active; further: potency means the concentration at half of the fitted maximal effect; on the % scale 0 is the no-effect control and ±100 the full control effect
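P. falciparum expressing integrated firefly luciferase grown in erythrocytes (2% hematocrit, 0.05% parasitemia final) with compounds for 96 hours at 37 C, 5% CO2. Growth inhibition read as loss of luminescence after adding luciferase detection reagent.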
Pf growth 48h: inhibits P. falciparum growth in the first generation, 48 h. Potency, µM (top dose mostly 28.7 µM), without a hit: at the top dose activity change, negative = inhibition, usual class: inhibitors. AID 504832. P. falciparum luciferase growth in erythrocytes, 48 h. 5.9% of 310,000 active; further: potency means the concentration at half of the fitted maximal effect; on the % scale 0 is the no-effect control and ±100 the full control effect
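Luciferase-expressing parasites in RBCs, 2% Hct / 0.1% parasitemia final; RPMI 1640 + 0.5% Albumax; 37 C, 5% CO2, one generation; luminescence read-out, lower signal = inhibition.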
Cycloheximide cs: counter-screen for Shiga toxin inhibitors: cycloheximide protein synthesis inhibition. cell reporter, cycloheximide protein synthesis inhibition counterscreen. max response, %. 12% of 300,000 active. AID 2314; in the data active means max response mostly above about 13%, no sharp cut-off; inactive means mostly below about 14%; further: read at 38.3 µM for the half of the compounds with a filed dose; 0% is about no effect
* marks the source's active call; other numbers are inactive results; i = inactive; ? = inconclusive; . = no result given; + = active, no number. Only some compounds are listed: those with a hit (about 20% of all), similar ones and a draw of the others. Unless noted, the call rests on the fitted dose curve; in most records, active means well fitted inhibition curve with a large enough effect; inconclusive means small, poorly fitted or top-dose-only effect, or another doubt; inactive means no such curve, though single readings can be large or run the other way.

SMILES	HCMV inh	Shiga toxin inh	Pf growth 96h	Pf growth 48h	Cycloheximide cs
O=C(N/N=C/c1ccccc1F)C(=O)N1CCCCCC1	-15	34*	?	31%	24*
Cc1[nH]c2ccccc2c1C1N2CC3(C)CN1CC(C)(C2)C3=O (stereo not drawn)	1	.	.	.	.
CC1CCN(Cc2c(C(=O)N/N=C/c3ccccc3O)nnn2-c2nonc2N)CC1	-95*	-17	-9%	?	-2
O=C(COC(=O)c1ccc(O)cc1)c1ccc(S(=O)(=O)N2CCCCC2)cc1	110	.	?	2.9µM*	.
COc1ccc(OCC(=O)Nc2nc(-c3ccc(Br)cc3)ns2)cc1	2	.	.	.	.
CCC1CN(C(=O)N2CCC(C(=O)NCc3ccc(C)o3)CC2)c2ccccc2O1 (stereo not drawn)	35	-8	9.3µM*	-4%	-7
CN1C(=O)N(C)C(=O)C2(Cc3cc([N+](=O)[O-])ccc3N3CCN(C(=O)c4ccccc4)CC32)C1=O (stereo not drawn)	-24	-18	21%	?	-4
Nc1c2nc(-c3ccccc3Cl)[nH]c(=O)c2nc(=O)n1-c1ccccc1	-3	58*	71%	31%	22*
CCOc1ccc2nc(Cl)sc2c1	29	13	46%	40%	7
O=C(Nc1nnc(S(=O)(=O)N2CCOCC2)s1)c1ccccc1	-31	22	5%	3%	11*
Cc1ccc(N(CC(=O)N2CCN(c3ccccc3)CC2)S(=O)(=O)c2c(C)noc2C)cc1	10	.	.	.	.
CC(=O)N(C)c1ccc(OCC(O)CN(c2ccccc2C)S(=O)(=O)c2ccc(C)cc2)cc1 (stereo not drawn)	-10	21	2.9µM*	13µM*	-2
Cc1ccc(C(=O)NNC(=O)c2ccco2)cc1	50	+	i	120%	39*
Cc1cc(C(=O)N/N=C/c2ccc([N+](=O)[O-])o2)c(C)o1	-61*	-2	3.3µM*	3.7µM*	1
CCOc1ccccc1-n1c(SCC(=O)Nc2ccc(CC)cc2)nc2n[nH]c(C)c2c1=N	.	-9	?	?	-4
COc1ccc(OCC(O)CNC2CCCC2)cc1 (stereo not drawn)	49	10	-27%	4%	-1
COCCCn1c(SCc2cccc(C(F)(F)F)c2)nc2cc(OC)c(OC)cc2c1=N	-8	-15	?	?	-5
CC(Sc1ccccn1)C(=O)NC1CCCC1 (stereo not drawn)	-12	.	22%	35%	.
Cc1ccc(C)c(N2CCN(C(=O)CCn3c(=O)[nH]c4ccccc4c3=O)CC2)c1	-18	.	.	.	.
CC(C)Cc1nnc(NC(=O)CSc2ncn[nH]2)s1	-11	-2	.	21%	-2
C=CCNC(=O)/C(C#N)=C\c1cc(Cl)c(O)c(OCC)c1	-23	9	?	-4%	-2
COC(=O)c1ccc2c(=O)n(CCCCCC(=O)N3CCN(c4ccc(Cl)cc4)CC3)c(=O)[nH]c2c1	71	.	.	.	.
Cc1ccc2[nH]c(-c3ccc(F)cc3F)cc(=O)c2c1	.	+	.	.	32*
O=C(Nc1nc2ccccc2[nH]1)c1ccc(Cl)c([N+](=O)[O-])c1	94	116*	86%	110%	37*
COc1cc(C#N)ccc1OC(=O)c1cccc(S(=O)(=O)N2CCN(C)CC2)c1	8	.	58%	6%	.
SMILES	HCMV inh	Shiga toxin inh	Pf growth 96h	Pf growth 48h	Cycloheximide cs
CCOC(=O)c1cccc(Nc2ncnc3ccc(C)cc23)c1	-24	-4	9.3µM*	12µM*	-3
Cc1ccc2nc(-c3ccccc3)cc(C(=O)N(C)CC(=O)Nc3ccccc3Br)c2c1	-19	.	?	13µM*	.
CC1CN(C(=O)N2CCC(C(=O)NCCC3=CCCCC3)CC2)c2ccccc2O1 (stereo not drawn)	24	.	.	.	.
CCN(CC)c1ccc(NC(=O)CN(C)S(=O)(=O)c2cccc3nsnc23)c(C)c1	-67*	.	.	.	.
C/C(CC(=O)Nc1cccc(F)c1)=N\NC(=O)c1ccncc1	-29	28	98%	6%	10
Cn1ncc(Cl)c1C(=O)NCc1ccc2c(c1)OCO2	?	35	39%	25%	-1
CCCCCC(=O)Nc1cc(S(=O)(=O)N2CCCCC2)ccc1N1CCCCC1	-18	.	.	.	.
COCCNC(=O)c1ccc2c(c1)nc(C)n2-c1cccc(F)c1	1	-15	?	23%	-4
CCCCn1c(SCC(=O)NC2CCCC2)nc2ccccc2c1=O	-12	.	?	?	.
O=C(OCc1cccc(Cl)c1)c1cc(S(=O)(=O)N2CCCCC2)ccc1N1CCOCC1	-35	22	13µM*	?	10
O=C1Nc2ccc(Br)cc2C1(O)Cc1ccncc1 (stereo not drawn)	15	1	42%	8%	-3
O=C(O)c1ccccc1C(=O)N1CCc2c([nH]c3ccccc23)C1C(F)(F)F (stereo not drawn)	4	-6	-11%	-7%	-1
CCN1C[C@]2(COC)CC[C@H](OC)[C@@]34C1[C@]1(OCO[C@@]15C[C@H](OC)[C@H]1C[C@@H]3[C@@H]5[C@H]1OC)[C@@H](O)[C@H]24	0	.	26%	8%	.
COc1ccc(C(=O)NC(=S)N(C)C2CCCCC2)cc1	-8	50*	12µM*	-11%	36*
CC[C@H](C)[C@H](NC(=O)CNC(=O)[C@H](CCCNC(=N)N)NC(=O)CNC(=O)[C@@H](NC(=O)[C@H](Cc1ccc(O)cc1)NC(=O)[C@H](Cc1c[nH]c2ccccc12)NC(=O)[C@H](C)NC(=O)[C@@H]1CCCN1C(=O)[C@H](CC(N)=O)NC(=O)[C@@H](NC(=O)[C@H](CC(=O)O)NC(=O)[C@@H]1CCCN1C(=O)[C@@H](N)[C@@H](C)O)[C@@H](C)CC)[C@@H](C)O)C(=O)N[C@@H](CCCNC(=N)N)C(=O)N1CCC[C@H]1C(=O)N[C@H](C(=O)NCC(=O)N[C@@H](CCCNC(=N)N)C(=O)N[C@@H](Cc1ccccc1)C(N)=O)C(C)C	.	-6	.	.	-6
CCCn1c(=O)c2c(nc3n2CCCN3Cc2ccccc2)n(C)c1=O	-32	-6	13µM*	?	-1
Cc1cccc2cc(CN(CCN3CCCC3)C(=O)NC3CCCCC3)c(=O)[nH]c12	21	-17	?	4.7µM*	-2
CC(C)Oc1cccc(C(=O)C2CCCN(Cc3ccon3)C2)c1 (stereo not drawn)	15	25	?	57%	8.4*
O=C(C1=C[C@H](C2CCCCC2)C[C@H](OCc2ccc(CO)cc2)O1)N1CCN(Cc2ccc3c(c2)OCO3)CC1	.	-15	10µM*	?	-1
O=C(COc1ccccc1[N+](=O)[O-])N1CCCc2ccccc21	31	10	38%	?	17*
CC(=O)c1cccc(NC(=O)c2cc(-c3ccco3)nc3ccccc23)c1	16	33*	1%	-26%	13
Cc1ccc(NC(=O)c2cccc(Cl)c2)nc1	27	161	49%	73%	29*
COc1ccc(C(=O)Nc2cc(C)on2)cc1S(=O)(=O)N1CC(c2ccccc2)CC1=O (stereo not drawn)	19	-2	73%	?	4
CCCCCc1ccc(-c2cn(CCc3c[nH]c4ccccc34)nn2)cc1	-61*	-3	?	18%	1
COc1ccc2c(c1)CC/C(=C/c1ccncc1)C2=O	.	54	259%	-12%	32*
COc1ccccc1-n1c(SCC(N)=O)nc2sc3c(c2c1=O)CCC3	0	22	1%	7%	10
CSc1ccccc1C(=O)OCC(=O)Nc1c(C)n(C)n(-c2ccccc2)c1=O	20	.	.	.	.
COC(=O)C1=CN(Cc2ccc(OC)cc2)C=C(C(=O)OC)C1c1cc(OC)c(OC)c(OC)c1	.	-6	?	1.3µM*	1
